Measured values: article PMC13541613, “GHT-SELEX demonstrates unexpectedly high intrinsic sequence specificity and complex DNA binding of many human transcription factors”

What follows are sequences tested against ZNF721 full-length (Homo sapiens, UniProt Q8TF20-2 1-923) (assay: HT-SELEX; 20 mM HEPES pH 7, 140 mM KCl, 5 mM NaCl, 1 mM K2HPO4, 2 mM MgSO4, 100 uM EGTA, ZnSO4, 0.1% Tween20; room temperature, 1 h; high values mean tight binding). Settings: protein: ivt; tags: eGFP (N-terminal); dsDNA, one strand shown.
Sequence of ZNF721 full-length (Q8TF20 other isoform, or with tags, fused parts or gaps): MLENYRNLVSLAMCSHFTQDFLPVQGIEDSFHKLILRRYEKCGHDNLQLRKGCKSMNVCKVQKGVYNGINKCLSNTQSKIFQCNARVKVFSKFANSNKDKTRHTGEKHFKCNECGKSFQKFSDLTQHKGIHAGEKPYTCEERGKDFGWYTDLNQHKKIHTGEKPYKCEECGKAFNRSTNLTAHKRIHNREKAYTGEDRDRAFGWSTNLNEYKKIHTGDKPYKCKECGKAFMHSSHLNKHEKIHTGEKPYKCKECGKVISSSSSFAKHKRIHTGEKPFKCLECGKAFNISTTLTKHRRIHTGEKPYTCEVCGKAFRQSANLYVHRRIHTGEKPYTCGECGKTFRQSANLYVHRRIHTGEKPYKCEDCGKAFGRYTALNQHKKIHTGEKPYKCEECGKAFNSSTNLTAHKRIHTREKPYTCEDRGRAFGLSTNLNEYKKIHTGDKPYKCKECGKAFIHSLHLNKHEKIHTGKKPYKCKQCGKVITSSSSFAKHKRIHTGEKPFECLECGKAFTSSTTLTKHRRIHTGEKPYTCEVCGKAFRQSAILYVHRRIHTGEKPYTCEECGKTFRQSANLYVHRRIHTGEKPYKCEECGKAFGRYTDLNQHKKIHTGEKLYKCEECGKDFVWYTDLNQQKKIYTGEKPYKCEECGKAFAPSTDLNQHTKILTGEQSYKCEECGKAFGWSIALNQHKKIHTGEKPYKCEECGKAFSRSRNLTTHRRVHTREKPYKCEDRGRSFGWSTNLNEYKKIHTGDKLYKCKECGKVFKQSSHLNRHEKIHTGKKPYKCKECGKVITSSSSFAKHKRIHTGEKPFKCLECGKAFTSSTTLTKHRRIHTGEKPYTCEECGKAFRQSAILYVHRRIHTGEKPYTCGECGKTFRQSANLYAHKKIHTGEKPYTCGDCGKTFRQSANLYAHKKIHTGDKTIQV
How it was run: (§1)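 A tagged transcription factor, either full-length or its DNA-binding-domain fragment, was made in HEK293 lysate or cell-free extract, immobilised on beads and incubated with a randomized 40-base DNA library for 1 h at room temperature in HEPES/KCl low-stringency buffer containing Tween20. Washed beads were heat-eluted, and the bound DNA was PCR-amplified over successive cycles and Illumina-sequenced at ~3 million 60 bp reads per sample. The binding signal is the relative k-mer count in selected reads, where a higher value means tighter binding.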

Sequence	binding signal [relative 10-mer count]
CCCCACCCAC	0.337
CTTCATACAC	0.291
CCACCCTACC	0.115
CAGGGGTGGG	0.103
CATACCCAAA	0.103
CCGCGCCCCC	0.115
CCCCCCTCCA	0.13
GCAGCATACC	0.151
CACCCCCACA	0.116
CCCCTCACCC	0.187
CCCAACCCCC	0.208
ACAAAAAAGC	0.187
CTCCCCACCA	0.115
AAAAAGCAGC	0.557
CTCCCCCCAC	0.148
CAACCCCACC	0.149
CATCCCACCC	0.138
CCCCGCTCCC	0.139
CACCCCGCCA	0.108
CCACCCACCA	0.237

Sequence	binding signal [relative 10-mer count]
CGCCCACCCC	0.23
TCCCCCACCA	0.114
CACCCTCCCA	0.123
CCAACCACCC	0.175
CGTCCCCCAC	0.104
AAAAAAAAAG	0.384
ACCCCCTCCC	0.158
AAGTGTATCC	0.292
AAGCTATCCC	0.172
GCCCTCCCCC	0.163
CCCATCCCCC	0.185
CCCCCCCACC	0.358
CCCACCTACC	0.111
CCCCACACCC	0.274
CTCCCTCCCC	0.143
AGCGTCTCCA	0.271
CCCCCACCAA	0.115
AGCATACCCC	0.144
TAAAAAAGCA	0.179
CACCCCCAAC	0.118

Each sequence was assayed against ZNF721 DBD1 (Homo sapiens, UniProt Q8TF20-2 29-461) in the same assay as above. Settings: protein: ivt; tags: eGFP (N-terminal); dsDNA, one strand shown.
Sequence of ZNF721 DBD1 (Q8TF20 17-449): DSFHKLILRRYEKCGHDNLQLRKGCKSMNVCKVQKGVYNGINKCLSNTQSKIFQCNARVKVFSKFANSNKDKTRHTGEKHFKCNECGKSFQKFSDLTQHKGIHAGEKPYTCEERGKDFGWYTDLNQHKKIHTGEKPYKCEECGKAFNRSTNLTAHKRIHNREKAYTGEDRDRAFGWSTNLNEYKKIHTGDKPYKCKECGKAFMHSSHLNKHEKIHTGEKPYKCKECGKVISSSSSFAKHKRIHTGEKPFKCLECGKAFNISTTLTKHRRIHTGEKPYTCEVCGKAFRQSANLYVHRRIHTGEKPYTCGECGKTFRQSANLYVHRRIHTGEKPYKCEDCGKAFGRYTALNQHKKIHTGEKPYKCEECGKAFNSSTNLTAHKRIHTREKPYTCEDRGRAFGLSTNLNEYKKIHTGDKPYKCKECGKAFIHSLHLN
How it was run: as §1

Sequence	binding signal [relative 10-mer count]
CCCCACCCAC	0.0124
CTTCATACAC	0.384
CCACCCTACC	0.00688
CAGGGGTGGG	0.00482
CATACCCAAA	0.00583
CCGCGCCCCC	0.00427
CCCCCCTCCA	0.0055
GCAGCATACC	0.00147
CACCCCCACA	0.00482
CCCCTCACCC	0.00711
CCCAACCCCC	0.00789
ACAAAAAAGC	0.0198
CTCCCCACCA	0.00596
AAAAAGCAGC	0.00835
CTCCCCCCAC	0.00794
CAACCCCACC	0.00454
CATCCCACCC	0.00527
CCCCGCTCCC	0.0044
CACCCCGCCA	0.00404
CCACCCACCA	0.00977

Sequence	binding signal [relative 10-mer count]
CGCCCACCCC	0.00913
TCCCCCACCA	0.00527
CACCCTCCCA	0.00555
CCAACCACCC	0.00624
CGTCCCCCAC	0.00468
AAAAAAAAAG	0.0474
ACCCCCTCCC	0.00807
AAGTGTATCC	0.241
AAGCTATCCC	0.105
GCCCTCCCCC	0.00716
CCCATCCCCC	0.00716
CCCCCCCACC	0.0144
CCCACCTACC	0.00573
CCCCACACCC	0.01
CTCCCTCCCC	0.00927
AGCGTCTCCA	0.0472
CCCCCACCAA	0.00431
AGCATACCCC	0.0115
TAAAAAAGCA	0.00816
CACCCCCAAC	0.00514
